Experimental findings from PubChem BioAssay AID720569 (National Center for Advancing Translational Sciences (NCATS), 2013) are described below.

The list shows a part of the results. Results filed as inconclusive are left out. Active and inactive are the calls of the source. Calls follow the shape of the dose curve; as a rule, active = well fitted inhibition curve with a large enough effect; inconclusive = small, poorly fitted or top-dose-only effect; inactive = no such curve, though single readings can be large or run the other way.
Potency is read from the fitted curve at half-maximal effect.

For the experiment, the system named is pyruvate kinase (Trypanosoma brucei). Kind of experiment: qHTS of Trypanosoma Brucei Inhibitors: Confirmatory Assay for Cherry-picked Compounds. Also: nearly all actives have a fitted effect of over 70% in size. To be noted: recombinant TbPYK, Kinase-Glo ATP luminescence; series mostly up to 76.9 µM. From the text: Members of the Trypanosomatidae family of parasitic protozoans cause a spectrum of diseases throughout the tropical and subtropical world. Sleeping sickness, caused by two subspecies of Trypanosoma brucei, is endemic to areas of sub-Saharan Africa, while Chagas' disease, a manifestation of Trypanosoma cruzi infection, is prevalent throughout Central and South America. In addition, many species of Leishmania are responsible for a range of cutaneous and visceral diseases, causing ulcers, destructive lesions and kalaazar, a lethal infection of the viscera. These diseases cause severe public health and economic burdens on populations that are often already caught in a tragic cycle of poverty, poor nutrition and disease. Collectively, parasites of the trypanosomatid family infect 30 million people worldwide (~500 million live in endemic areas), and account for ~130K deaths annually. Existing treatments have developed little in the past 50 years, and suffer from toxicity, poor efficacy and resistance; the goal of this project is to develop lead drugs that will be suitable for entry into pre-clinical trials. […] Glycolysis in axenically cultured T. cruzi, representing the intracellular pathogenic stage, is also essential for these parasites. {Engel, 1987} This project aims to discover and optimize selective inhibitors of the glycolytic enzyme pyruvate kinase (PYK) from Trypanosoma brucei, the parasite that causes sleeping sickness. […] Trypanosomatid PYKs show significant differences from their human counterparts including only 47-50% sequence identity and different allosteric and activation properties.{Callens, 1992} To this end, a qHTS was done against the MLSMR to discover inhibitors. NIH Molecular Libraries Probe Production Network [MLPCN] NIH Chemical Genomics Center [NCGC] Grant: MH095452 PI Name: Malcolm Walkinshaw, University of Edinburgh
Two uL of TbPYK/substrate buffer (columns 1-3, 5-48) are dispensed into Greiner white solid bottom 1536-well assay plates; column 4 receives only TEA buffer as 0x TbPYK controls. Compounds are then transferred via Kalypsys pin tool equipped with 1536-pin array (10 nL slotted pins, V&P Scientific, San Diego, CA). Following addition of compound, 2 uL of ADP (130 uM final concentration, all columns) is added to initiate the reaction. The plates are then incubated at room temperature for 45 minutes. Kinase-Glo Plus reagent is added (3 uL) and plates incubated for 10 minutes, before being transferred to a ViewLux high-throughput CCD imager (PerkinElmer) wherein single end-point measurements of luminescence are acquired using a clear filter. All reagents are diluted in an assay buffer consisting of 50 mM TEA (pH 7.2), 100 mM KCl, 10 mM MgCl2, 0.05% BSA and 0.01% Tween-20. All screening operations will be performed on a fully integrated robotic system (Kalypsys, San Diego, CA) containing one RX-130 and two RX-90 anthropomorphic robotic arms (Staeubli, Duncan, SC). Library plates will be screened starting from the lowest and proceeding to the highest concentration. Vehicle-only plates, with DMSO being pin-transferred to columns 5-48, will be inserted uniformly at the beginning and the end of each library in order to monitor and record any shifts in the background, which can be affected by reagent dispensers or loss in enzyme activity over time. Screening data will be corrected, normalized, and concentration-effect relationships will be derived by using publicly-available curve fitting algorithms developed in-house (http://ncgc.nih.gov/pub/openhts).
As to `c1ccc(-c2nnc3n2NC(c2ccc4c(c2)OCO4)S3)cc1` (centres undefined), the Potency was 0.0708 µM (active). To `COCCNC(=O)Nc1ccc2nc(-c3ccco3)c(-c3ccco3)nc2c1` belongs 11.2 µM (active); to `Cc1c(C)c(C)c(S(=O)(=O)N2CCC3(CC2)OCCO3)c(C)c1C`, “inactive”; to `Cc1ccc(/C=C/C(=O)Nc2ccc([N+](=O)[O-])c(NC(=O)/C=C/c3ccc(C)o3)c2)o1`, 17.8 µM (active).

With `COc1ccc(Cc2nnc(NS(=O)(=O)Cc3ccccc3)s2)cc1`, the Potency result is “inactive”. As for `CSc1c(SCc2ccccc2)cnn(Cc2ccccc2)c1=O`, the figure is 17.8 µM (active); as for `Cc1nonc1C(=O)N/N=C/c1ccc(O)cc1`, 15.8 µM (active); as for `COC(=O)/C=C\C(=O)Nc1cccc([N+](=O)[O-])c1`, “inactive”. To `Cc1ccc(C)c2c1cc(C)c1nnc(SCC(=O)Nc3cccc(C(=O)O)c3)n12` belongs 2.24 µM (active); to `N#Cc1c(N2CCCCC2)nc(N)c2c(N)nc(SCC(=O)O)cc12`, 31.6 µM (active); to `O=c1[nH]c2ccccc2n2c(-c3ccccc3)nnc12`, 0.126 µM (active).

Turning to `COc1cc(C2CC(=O)N3CN(Cc4ccccc4)CSC3=C2C#N)ccc1OCc1ccccc1` (centres undefined), the Potency is 0.126 µM (active). As to `O=c1ccc2c(-c3ccccc3S(=O)(=O)O)c3ccc(O)c(O)c3oc-2c1O`, the Potency is 8.91 µM (active). To `NC(=O)c1c(Nc2nc3c(F)cccc3s2)sc2c1CCCC2` belongs 4.47 µM (active); to `O=C(CSc1ccc(-c2ccco2)nn1)Nc1cccc(F)c1`, 15.8 µM (active). On to `CN(c1ccccc1)S(=O)(=O)c1cccc(NC(=O)Cc2ccc(Cl)cc2)c1`, for which the Potency is 6.31 µM (active). To `O=C1C=CC(=O)N1c1ccc(N2CCCCC2)cc1` belongs 7.08 µM (active). As for `Cc1cc(C#N)c(SCC(N)=O)nc1-c1ccc(F)cc1`, the figure is 2.82 µM (active).

`Cc1nc2ccc(S(=O)(=O)NCC(=O)O)cc2s1`: the Potency is 6.31 µM (active).

As to `CC(=O)N1CC[n+]2c(-c3ccc([N+](=O)[O-])cc3)csc21`, the Potency is 1.78 µM (active). As for `C=CCn1c(=S)[nH]c2scc(-c3ccco3)c2c1=O`, the figure is 14.1 µM (active); as for `Oc1c(CN2CCOCC2)ccc(CN2CCOCC2)c1O`, 20 µM (active); as for `O=C(CN1CCN(c2ccc(O)cc2)CC1)Nc1cc(S(=O)(=O)N2CCOCC2)ccc1Cl`, 14.1 µM (active). As for `COc1cccc(C(=O)Nc2ccc(N3CCCC3)cc2)c1`, the figure is 20 µM (active); as for `O=C(Nc1ccc(S(=O)(=O)N2CCOCC2)cc1)c1ccc2ncsc2c1`, 10 µM (active); as for `Cc1cc(C2=NNC(=Nc3ccc(S(=O)(=O)N4CCOCC4)cc3)SC2)c(C)n1CC1CCCO1` (centres undefined), 11.2 µM (active). To `Cc1cccc(-n2c(N)c(C(=O)N3CCN(C)CC3)sc2=S)c1` belongs 1 µM (active). Consider `O=C(CN1CCN(c2ccc(O)cc2)CC1)Nc1ccc(-c2ccccc2)cc1`, for which the Potency was 28.2 µM (active). To `O=C(CCCCCn1c(=S)[nH]c2ccsc2c1=O)NC1CCCCC1` belongs 14.1 µM (active).
